The list is not random: actives were taken first. Their share in the collection is about 4.6%.
IL1B NFkB inh – blocks IL-1B driven NFkB nuclear translocation in HUVEC cells; HUVEC IL-1B NFkB p65 nuclear translocation imaging; AID 796; inhibition, % at 2 µM; 94,000 compounds, 0.43% hits;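 active means inhibition above about 30% together with a positive call from visual inspection of the well image, limit read from the data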;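 further: nuclear over cytoplasmic p65 intensity ratio measured by imaging; 0% = IL-1B stimulated DMSO wells and 100% = unstimulated DMSO wells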
Cav3 T inh – human Cav3.2 channel inhibition, primary screen; B-score at 10 µM; O95180; 100,000 compounds, 4% hits; Cav3.2-expressing cells, Fluo-4 calcium fluorescence FDSS; active compounds read low;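 active means single-dose well whose peak fluorescence ratio is a statistical outlier from its plate by either plate-standardised score or position-corrected B-score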
sEH act – soluble epoxide hydrolase (human) activation | P34913 | purified human sEH enzymatic activity, activator screen | activation, % at 2 µM | 91,000 compounds, 0.04% hits | AID 717; in the data active means activation above about 37%
IL1B cytotox – HUVEC cytotoxicity counter-screen, IL-1B stimulated; HUVEC cell count loss, Hoechst imaging; cell count reduction, % at 2 µM; 94,000 compounds, 0.41% hits; AID 845;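 active means cell count reduction more than 3 SD above the screen-wide mean, cut at about 70% in these data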;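 further: normalized per plate to untreated control cells as the no-loss baseline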
sEH inhibitor – blocks human soluble epoxide hydrolase activity; recombinant human sEH enzymatic activity assay; 91,000 compounds, 0.34% hits; inhibition, % at 2 µM; AID 707; in the data active means inhibition above about 80%
NFkB transloc pot – enhances IL-1B driven NFkB nuclear translocation; HUVEC IL-1B NFkB p65 nuclear translocation imaging; activation, % at 2 µM; 94,000 compounds, 0.3% hits;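 active means activation above 40%, about the mean plus 3 SD, also judged a hit on visual image review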;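 further: percent activation is computed from the nuclear over cytoplasmic p65 intensity ratio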
* marks the source's active call; other numbers are inactive results; ? = inconclusive; · = not tested or not shown.

SMILES	IL1B NFkB inh	Cav3 T inh	sEH act	IL1B cytotox	sEH inhibitor	NFkB transloc pot
Cc1ccc(-c2cc(C(F)F)n3ncc(C(=O)N4CCN(c5ccccn5)CC4)c3n2)cc1	-12	-5.3*	8	-27	-8	12
Cc1cc(NC(=O)CSc2ncccn2)no1	10	0.33	-1	4	0	-10
CC1(C)CC(n2c(NCCO)nc3c(c2=O)C2(CCCC2)Cc2ccccc2-3)CCO1 (centres undefined)	·	-4.3*	·	·	·	·
CC(C)C(OC(=O)c1nsc(Cl)c1Cl)C(=O)NCc1ccc2c(c1)OCO2 (centres undefined)	-5	2	-5	86*	7	-96
CCCCN(CC)CCNc1c(NC2CCN(C(=O)OCC)CC2)c(=O)c1=O	1	-0.68	·	-14	·	-1
Cc1cccc(OCc2nc(C#N)c(NCc3ccc4c(c3)OCO4)o2)c1	0	-6.8*	-10	16	9	0
CC(Sc1nnc(C(F)(F)F)n1C)C(=O)NC(N)=O (centres undefined)	-8	0.49	-8	-5	8	8
Cc1c(C(=O)NCc2ccc3c(c2)OCO3)oc2ccc(S(=O)(=O)N3CCC(C)CC3)cc12	-21	-4.8*	6	-17	-6	21
Cc1ccc(C(=O)COC(=O)C2C3C=CC(C3)C2C(=O)OCC(=O)c2ccc(C)c(C)c2)cc1C (centres undefined)	-3	-5.1*	16	-37	-15	3
O=C(CSCc1c(Cl)cccc1Cl)NCc1ccco1	-22	-0.78	5	12	-2	22
CCN(Cc1cc2ccc(C)cc2[nH]c1=O)C(=O)c1ccncc1	-4	0.49	16	-44	-14	4
CCC(C)(C)NC(=O)C(c1ccc(OC)cc1)N(Cc1ccco1)C(=O)CCC(=O)Nc1cc(C)on1 (centres undefined)	2	-0.0063	-8	-5	8	-2
CCN(CC)S(=O)(=O)c1ccc(NS(=O)(=O)c2ccc(C)c(C)c2)cc1	-4	-4.3*	-18	-5	18	4
Cc1onc(-c2ccccc2Cl)c1C(=O)Nc1sc2c(c1C#N)CCC2	0	-5.4*	-1	-9	1	0
Cc1ccc(CNc2nc3c([nH]2)c(=O)n(C)c(=O)n3C)cc1	-43	1.5	·	-5	·	?
Cc1ccc(NC(=O)Cc2nc(CSc3nnc(-c4ccc5c(c4)OCO5)o3)cs2)cc1	-1	-5.4*	-60	-12	59	1
CN1/C(=C/C2CC(=O)NC2=O)C(C)(C)c2ccccc21 (centres undefined)	5	0.89	-8	7	8	-1
COc1ccc(OC)c(C2C(C#N)=C(N)Oc3cc(N)ccc32)c1 (centres undefined)	·	-0.87	·	·	·	·
O=C(Nc1ccccc1)c1ccc(CN2CCC(Cc3ccccc3)CC2)cc1	8	-0.26	8	15	-6	-8
O=C1NC2(CCCc3ccccc32)C(=O)N1Cc1nnc(-c2ccccc2Br)o1 (centres undefined)	14	-2.8	5	0	-6	-14
Cc1onc(-c2ccccc2Cl)c1C(=O)Nc1ccc(N2CCOCC2)cc1	-6	-0.3	-3	-22	3	6
O=C(N/N=C/c1ccc(Cl)cc1)Nc1ccccc1	-14	-6.5*	-18	14	16	13
Cn1cc(Cl)c(C(=O)OCC(=O)Nc2nc(-c3ccc(Br)cc3)cs2)n1	-20	-5.9*	6	-31	-6	20
c1ccc2sc(N3CN(CCN4CCOCC4)CN(c4nc5ccccc5s4)C3)nc2c1	·	-5.7*	·	·	·	·
O=C(NCC1CCCO1)c1cccs1 (centres undefined)	2	-0.017	5	23	-5	-2
Cc1c(NS(=O)(=O)c2cccc(C(=O)NCc3ccccc3)c2)c(=O)n(-c2ccccc2)n1C	-6	·	-18	7	16	6
N=c1c2c(-c3ccccc3)c(-c3ccccc3)oc2ncn1CCN1CCOCC1	6	0.52	-2	-25	5	-6
CN(C)S(=O)(=O)N1CCN(C(=O)c2ccccc2)CC1	-13	0.16	-5	-16	0	13
CC(=O)Nc1sc2c(c1C(c1ccccc1)N1CCOCC1)CCCC2 (centres undefined)	4	-6.3*	-4	34	5	-4

Bioassay records: PubChem, several laboratories
